Bioassay records: PubChem, National Center for Advancing Translational Sciences (NCATS)
Tau fibril ThT: inhibitors of human tau fibril formation, thioflavin T binding. 270,000 tested, 2.1% active. Potency, µM (highest dose often 57.4 µM), most hits filed as inhibitors. P10636. recombinant tau K18 P301L, heparin-induced fibrillization, ThT fluorescence; further: nearly all actives have a fitted effect of over 55% in size
Target sequence (P10636 561-689 P618L limits assumed): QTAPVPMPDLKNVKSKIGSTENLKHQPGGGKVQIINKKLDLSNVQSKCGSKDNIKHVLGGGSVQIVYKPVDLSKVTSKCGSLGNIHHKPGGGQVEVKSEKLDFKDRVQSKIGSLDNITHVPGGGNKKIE
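Tau K18 P301L fragment (15 uM unlabeled plus 0.24 uM Alexa 594-labeled) in 100 mM sodium acetate pH 7 with compound, fibrillization induced by 20 uM heparin for 6 hr at 37 C. Thioflavin T (30 uM) added, fluorescence read after 1 hr (ex 450, em 510 nm).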
Tau fluor counter: counter-screen for tau fibril formation inhibitors. tau K18 P301L Alexa594 fluorescence, heparin fibrillization. Potency, µM (doses to about 57.7 µM). 280,000 tested, 0.93% active; further: nearly all actives have a fitted effect of over 55% in size
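Human K18 P301L tau (15 uM unlabeled plus 0.24 uM Alexa 594-labeled, final) in 100 mM sodium acetate pH 7 was mixed with compound and 20 uM heparin and incubated 6 hr at 37 C.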
Tau FP inhib: inhibitors of human tau fibril formation; K18 P301L tau heparin fibrillization, Alexa594 FP, 6 h; Potency, µM (series often up to 57.7 µM), usual class: inhibitors; 280,000 tested, 0.39% active; further: nearly all actives have a fitted effect of over 55% in size
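Heparin (20 uM) drove fibril formation of recombinant tau K18 P301L, 15 uM unlabeled with 0.24 uM Alexa 594 label, for 6 hr at 37 C in 100 mM sodium acetate pH 7. Fluorescence polarization (555/632 nm) read 1 hr after 30 uM ThT.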
KDM4E inh: inhibitors of human JMJD2E histone demethylase | JMJD2E catalytic domain, FDH-coupled NADH fluorescence (FDH is formaldehyde dehydrogenase) | Potency, µM (doses to about 57.1 µM), hits mostly inhibitors | 230,000 tested, 1.6% active; active means well fitted inhibition curve with a large enough effect, not every such curve was filed as active; inconclusive means small, poorly fitted or top-dose-only effect, or another doubt; inactive means no such curve, though single readings can be large or run the other way; further: nearly all actives have a fitted effect of over 50% in size
Target sequence (B2RXH2 1-337 limits assumed): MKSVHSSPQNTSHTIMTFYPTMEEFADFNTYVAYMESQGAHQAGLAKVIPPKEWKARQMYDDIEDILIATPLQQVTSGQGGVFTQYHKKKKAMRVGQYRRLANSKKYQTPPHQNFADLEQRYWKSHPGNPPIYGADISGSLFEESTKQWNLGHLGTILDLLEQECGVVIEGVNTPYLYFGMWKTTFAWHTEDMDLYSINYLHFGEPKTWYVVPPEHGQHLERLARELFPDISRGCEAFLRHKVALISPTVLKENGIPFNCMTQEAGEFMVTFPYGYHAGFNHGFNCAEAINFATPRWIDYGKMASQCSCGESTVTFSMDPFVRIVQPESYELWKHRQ
ALDH1A1 block: ALDH1A1 (human) enzyme inhibition. P00352. AID 1030. 220,000 tested, 7.3% active. Potency, µM (titrated, usually from 75.3 µM), actives largely listed as inhibitors. Purified ALDH1A1, NADH fluorescence, propionaldehyde substrate; active means well fitted inhibition curve with a large enough effect, not every such curve was filed as active; inconclusive means small, poorly fitted or top-dose-only effect, or another doubt; inactive means no such curve, though single readings can be large or run the other way
HPGD inh: inhibitors of human 15-hydroxyprostaglandin dehydrogenase (HPGD). P15428. purified HPGD, NADH fluorescence kinetic, PGE2 substrate. Potency, µM, actives largely listed as inhibitors. 150,000 tested, 4.3% active; active means well fitted inhibition curve with a large enough effect, not every such curve was filed as active; inconclusive means small, poorly fitted or top-dose-only effect, or another doubt; inactive means no such curve, though single readings can be large or run the other way
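NADH formation kinetics: reaction with 30 uM PGE2 and 1 mM NAD+ (final), 20 nM enzyme, Tris-HCl pH 8 with Tween 20, after 15 min compound preincubation at room temperature. Fluorescence change, last versus first of five reads.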
Hits are given with their value. A selection: hits, their analogues and other compounds. The true share with any hit is near 9.9%. Unless noted, the call rests on the fitted dose curve; in most records, active means well fitted curve in the direction sought with a large enough effect; inconclusive means small, poorly fitted or top-dose-only effect, or another doubt; inactive means no such curve, though single readings can be large; an effect the other way counts as inactive or inconclusive.

For O=C(NCc1ccc(F)cc1)C1CCN(S(=O)(=O)c2ccc3c(c2)CCCN3C(=O)C2CCC2)CC1 the results were Tau fibril ThT inactive, Tau fluor counter inactive and Tau FP inhib inactive.
For Cc1ccc2cc(C(c3nnnn3Cc3ccccc3)N3CCc4ccccc43)c(=O)[nH]c2c1 (stereo not given) the results were Tau fibril ThT inconclusive, Tau fluor counter inactive, Tau FP inhib inactive, KDM4E inh inactive, ALDH1A1 block 17.8µM and HPGD inh inactive.
Screening CCCCCCC1CC(=O)NC(=S)N1 (stereo not given) returned Tau fibril ThT inactive, Tau fluor counter inactive, Tau FP inhib inactive, KDM4E inh inactive and ALDH1A1 block 4µM.
For COc1ccc2oc(-c3ccccc3)c(OC)c(=O)c2c1 the results were Tau fibril ThT inconclusive, Tau fluor counter inactive, Tau FP inhib inactive, KDM4E inh inconclusive, ALDH1A1 block inconclusive and HPGD inh inconclusive.
Screening Nc1ccc2oc(Cc3ccc(Cl)cc3)nc2c1 returned Tau fibril ThT 22µM, Tau fluor counter inconclusive and Tau FP inhib inconclusive.
O=C(c1ccc(CSc2nc3ccncc3[nH]2)cc1)N1CCCCC1 was read as Tau fibril ThT inactive, Tau fluor counter inactive, Tau FP inhib inactive, KDM4E inh inactive, ALDH1A1 block 25µM and HPGD inh 0.56µM.
`Cc1nn(CC(=O)NC(C)c2ccccc2)c(=O)c2cc3occc3n12` (stereo not given) gave Tau fibril ThT inactive, Tau fluor counter inactive and Tau FP inhib inactive.
Screening CN(C)S(=O)(=O)c1cccc(NC(=O)CCNC(=O)c2ccccc2Cl)c1 returned Tau fibril ThT inactive, Tau fluor counter inactive, Tau FP inhib inactive, KDM4E inh inactive, ALDH1A1 block inactive and HPGD inh inconclusive.
`Cc1ccc2c(c1)C(=O)C(=O)N2CCOc1ccccc1` gave Tau fibril ThT inconclusive, Tau fluor counter inactive, Tau FP inhib inactive, KDM4E inh inactive and ALDH1A1 block 1.3µM.
`Cc1csc2nc(CSc3nc4ccccc4o3)c(Br)n12` gave Tau fibril ThT inconclusive, Tau fluor counter inactive, Tau FP inhib inactive, KDM4E inh inactive, ALDH1A1 block 22.4µM and HPGD inh 14.1µM.
Screening CCN(CC)S(=O)(=O)c1nnc(NC(=O)COc2ccccc2F)s1 returned Tau fibril ThT inconclusive, Tau fluor counter inconclusive and Tau FP inhib inactive.
`Cc1ccc(/C=C2/NC(=O)N(Cc3ccccc3)C2=O)o1` gave Tau fibril ThT 31.6µM, Tau fluor counter inactive, Tau FP inhib inconclusive, KDM4E inh 11.2µM, ALDH1A1 block 3.55µM and HPGD inh 25.1µM.
`CC(C)(C)OC(=O)N1CCC(CNC(=O)c2ccc(F)cc2)CC1` gave Tau fluor counter inactive, Tau FP inhib inactive and KDM4E inh inactive.
CC(C)C[C@H](NC(=O)c1nc[nH]c1C(=O)N(C)Cc1ccccc1)C(=O)OC(C)(C)C was read as Tau fibril ThT inactive, Tau fluor counter inactive, Tau FP inhib inactive, KDM4E inh inactive and ALDH1A1 block 7.9µM.
For Cc1ccc(/C=C2\CC(C)CC3=C2NC(=S)NC3c2ccc(C)cc2)cc1 (stereo not given) the results were Tau fibril ThT inconclusive, Tau fluor counter inactive, Tau FP inhib inactive and KDM4E inh inconclusive.
COc1cc(/C=N/Nc2nc3ccccc3[nH]2)ccc1O was read as Tau fibril ThT 5µM, Tau fluor counter inconclusive, Tau FP inhib inconclusive, KDM4E inh inconclusive, ALDH1A1 block inactive and HPGD inh inconclusive.
For COc1ccc(C2C(C(C)=O)=C(C)N=c3s/c(=C\c4cc(C)n(C)c4C)c(=O)n32)c(OC)c1 (stereo not given) the results were Tau fibril ThT inconclusive, Tau fluor counter inconclusive, Tau FP inhib inactive, KDM4E inh inactive, ALDH1A1 block inactive and HPGD inh inconclusive.
For c1ccc(NCc2ccccn2)cc1 the results were Tau fibril ThT inactive, Tau fluor counter inactive, Tau FP inhib inactive, KDM4E inh inactive and ALDH1A1 block inactive.
COc1cccc(CC(=O)NCc2ccc3c(c2)CCN3C(C)=O)c1 was read as Tau fibril ThT inactive, Tau fluor counter inactive and Tau FP inhib inactive.
`COc1ccc(C2c3c(-c4ccccc4)n[nH]c3C(=O)N2c2ccc(C(=O)O)cc2)c(OC)c1` (stereo not given) gave Tau fibril ThT inactive, Tau fluor counter inactive and Tau FP inhib inactive.
Screening COc1ccc(/C=N/c2c(-c3ccc(OC)cc3)nc3n2CCS3)cc1 returned Tau fibril ThT 14µM, Tau fluor counter inconclusive, Tau FP inhib inactive, KDM4E inh inactive, ALDH1A1 block inconclusive and HPGD inh inactive.
For Cn1cccc1/C=C1\SC(=S)N(NC(=O)c2cccc(Cl)c2)C1=O the results were Tau fibril ThT 3.98µM, Tau fluor counter inconclusive, Tau FP inhib inactive, KDM4E inh inactive, ALDH1A1 block 2µM and HPGD inh inactive.
c1cc2c3c(cccc3c1)NC1(CCCCC1)N2 was read as Tau fibril ThT inconclusive, Tau fluor counter inconclusive, Tau FP inhib inactive, KDM4E inh 3.16µM, ALDH1A1 block inactive and HPGD inh inactive.
Screening Oc1ccccc1C=NC1=NN(c2cccc(C(F)(F)F)c2)CC1 returned Tau fibril ThT inconclusive, Tau fluor counter inactive, Tau FP inhib inactive, KDM4E inh inactive, ALDH1A1 block 22µM and HPGD inh inactive.
Screening CC(C)c1ccc(/C=C/C(=O)N2CCCCCC2)cc1 returned Tau fibril ThT inconclusive, Tau fluor counter inactive, Tau FP inhib inactive, KDM4E inh inactive, ALDH1A1 block inconclusive and HPGD inh 14.1µM.
For O=C1c2ccccc2-c2onc3ccc(NCCCn4ccnc4)c1c23 the results were Tau fibril ThT 11µM, Tau fluor counter inconclusive, Tau FP inhib 20µM, KDM4E inh inactive, ALDH1A1 block inactive and HPGD inh inactive.
For Cc1nc(Cl)c(C(=O)NC(C)(C)C)c(C)c1Cl the results were Tau fibril ThT inactive, Tau fluor counter inactive, Tau FP inhib inactive, KDM4E inh inactive, ALDH1A1 block inactive and HPGD inh inactive.
`Cc1cccc(CC2CC(=O)N(CCc3ccc4c(c3)OCO4)C2=O)c1` (stereo not given) gave Tau fibril ThT inactive, Tau fluor counter inactive, Tau FP inhib inactive, KDM4E inh inactive and ALDH1A1 block inconclusive.
CCOC(=O)c1oc2c(O)c(O)ccc2c(=O)c1-c1nncn1-c1ccccc1 was read as Tau fibril ThT inactive, Tau fluor counter inactive, Tau FP inhib inactive, KDM4E inh 7.9µM, ALDH1A1 block inactive and HPGD inh inactive.
O=c1c2cc(NC(=S)NCCN3CCCCCC3)ccc2nc2n1CCCCC2 was read as Tau fibril ThT inactive, Tau fluor counter inactive, Tau FP inhib inactive, KDM4E inh inconclusive and ALDH1A1 block 20µM.
